Screening results: PubChem, National Center for Advancing Translational Sciences (NCATS)
Rows were chosen to be rich in hits. Some 21% of all compounds tested hit in one or more screens of this group.
D3 ag – qHTS of D3 Dopamine Receptor Agonist: qHTS; D(3) dopamine receptor (Homo sapiens), P35462; D3R DiscoveRx beta-arrestin cells, luminescence, 90 min; max activation, %; actives 0.58% (n = 410,000); in the data active = max activation above about 30%; note: 0% is about no effect
Target sequence (P35462 whole entry, looked up): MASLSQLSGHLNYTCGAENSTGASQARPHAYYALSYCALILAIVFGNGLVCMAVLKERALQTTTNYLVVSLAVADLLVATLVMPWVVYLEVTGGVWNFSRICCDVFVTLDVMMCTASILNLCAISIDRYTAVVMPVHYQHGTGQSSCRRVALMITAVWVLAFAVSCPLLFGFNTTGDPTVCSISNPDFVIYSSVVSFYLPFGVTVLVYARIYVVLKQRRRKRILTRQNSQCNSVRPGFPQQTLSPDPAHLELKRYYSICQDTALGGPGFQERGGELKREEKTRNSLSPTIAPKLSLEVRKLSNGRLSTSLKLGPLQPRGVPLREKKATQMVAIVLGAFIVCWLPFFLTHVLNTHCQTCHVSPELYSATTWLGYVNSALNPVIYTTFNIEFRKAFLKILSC
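Agonist mode: compounds and dopamine controls were applied to plated cells for 90 min at 37 degrees C after an overnight attachment at 1500 cells/well. Luminescent read-out followed 30 - 60 minutes at room temperature with DiscoveRx detection reagent.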
ClpP mod – qHTS Assay for Activators of ClpP. AID 651965, 2013. purified B. subtilis ClpP, FRET peptide cleavage, 20 min. Potency, µM (series often up to 57.5 µM), without a hit: at the top dose activity change, negative = active. actives 1.9% (n = 340,000); active = well fitted falling curve with a large enough effect; inconclusive = small, poorly fitted or top-dose-only effect; inactive = no such curve, though single readings can be large or run the other way; note: potency is the fitted concentration of half-maximal effect; the source files actives as falling curves though it sought activators and does not explain the sign; nearly all actives have a fitted effect of over 65% in size
Target sequence (P80244 whole entry, looked up): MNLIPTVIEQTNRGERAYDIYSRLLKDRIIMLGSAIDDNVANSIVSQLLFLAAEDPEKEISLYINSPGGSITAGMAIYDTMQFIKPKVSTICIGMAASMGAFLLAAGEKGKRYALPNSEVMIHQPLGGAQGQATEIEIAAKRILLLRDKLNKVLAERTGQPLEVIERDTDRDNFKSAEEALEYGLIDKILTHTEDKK
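Buffer: 100 mM Tris/HCl pH8, 100 mM KCl, 0.05% low protease BSA, 2.5% glycerol, 0.01% Tween-20. ClpP 10 microg/mL final; 20 min RT; delta FRET normalized to ADEP and DMSO controls.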
DT40 TDP1 no CPT – qHTS for Inhibitors of human tyrosyl-DNA phosphodiesterase 1 (TDP1): qHTS in cells in absence of CPT; DT40 Tdp1-/- hTDP1 cells, no CPT, ATP luminescence, 48 h; Potency, µM (doses to about 46.2 µM), without a hit: at the top dose activity change, negative = growth inhibition, most hits filed as inhibitors; actives 15% (n = 420,000); note: potency is the fitted concentration of half-maximal effect; % is set by controls: 0 for no effect and ±100 for the full control effect; nearly all actives have a fitted effect of over 55% in size
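Stably hTDP1-transfected Tdp1-null chicken DT40 cells were treated with library compounds minus camptothecin and grown for at least 48 hr at 37 °C, after which cellular ATP was quantified by luminescence.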
D3 antag – qHTS of D3 Dopamine Receptor Antagonist: qHTS; D(3) dopamine receptor (Homo sapiens), P35462; D3R cells, DiscoveRx beta-arrestin luminescence, antagonist mode; stronger effect = lower value; max response, negative = inhibition, %; actives 2.5% (n = 360,000); AID 652054, 2013; in the data active = max response below about -50%; inconclusive = no clear call, values can overlap the other calls; note: % is set by controls: 0 for no effect and ±100 for the full control effect
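Cells plated overnight at 1500 cells/well, then exposed to library compounds with dopamine controls for 90 minutes at 37 degrees C. DiscoveRx reagent added for 30–60 minutes at room temperature; luminescence read, quantitative HTS format.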
DT40 TDP1 CPT – qHTS for Inhibitors of human tyrosyl-DNA phosphodiesterase 1 (TDP1): qHTS in cells in presence of CPT. chicken DT40 Tdp1-/-;hTDP1 cells + 20 nM CPT, ATP luminescence, 48 h. Potency, µM (series often up to 46.2 µM), for inactives: at the highest dose activity change, negative = growth inhibition, actives largely listed as inhibitors. actives 12% (n = 420,000). AID 686979, 2013; note: potency is the fitted concentration of half-maximal effect; % is set by controls: 0 for no effect and ±100 for the full control effect; nearly all actives have a fitted effect of over 55% in size
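Cell growth measured by CellTiter-Glo luminescence after a minimum 48 h, 37 C compound exposure with 20 nM CPT in Tdp1-knockout DT40 cells stably expressing hTDP1, seeded 400/well; qHTS titration format.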
IL1B secr inh – qHTS for Inhibitors of Inflammasome Signaling: IL-1-beta AlphaLISA Primary Screen; THP-1 LPS/ATP IL-1B secretion, AlphaLISA, 16 h; stronger effect = lower value; activity change, % at 57.5 µM; actives 4.7% (n = 360,000); in the data active = activity change below about -50%; inconclusive = mostly about -30% to -49%; note: % is set by controls: 0 for no effect and ±100 for the full control effect
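Secreted IL-1B measured by AlphaLISA bead assay after 16 h compound exposure of THP-1 cells; compounds (final up to 57.5 uM) added 1 h before LPS (250 ng/mL) and ATP (1.25 mM) stimulation; lower signal means less secretion.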
An asterisk follows results filed as active; ? = inconclusive; . = not tested or not shown; ! = a repeat was not active. Unless noted, calls come from the whole dose curve; as a rule, active = well fitted inhibition curve with a large enough effect; inconclusive = small, poorly fitted or top-dose-only effect; inactive = flat fitted curve, though single readings scatter.

SMILES	D3 ag	ClpP mod	DT40 TDP1 no CPT	D3 antag	DT40 TDP1 CPT	IL1B secr inh
CCC1CCCCN1S(=O)(=O)c1ccc(C(=O)Nc2sc3c(c2C(N)=O)CCC3)cc1 (centres undefined)	3	-1%	?	.	?	.
O=C(N/N=C/C=C/c1ccccc1[N+](=O)[O-])c1ccncc1	-10	.	?	19	?	20
O=C(CNS(=O)(=O)c1ccc(F)cc1)Nc1ccc(C(F)(F)F)cc1	5	-1%	18µM*	11	18µM*	-23
Cc1ccc(OCC(=O)OC2=C(C(=O)c3ccccc3)N(C)S(=O)(=O)c3ccccc32)cc1	-14	-16%	4.1µM*	.	?	.
O=C(NCc1cccs1)c1nn(-c2ccccc2)nc1CO	12	3%	?	.	-26%	.
COc1cc(C(CCN2CCCCC2)c2c(OC)cc(OC)c3c(-c4ccccc4)cc(=O)oc23)cc(OC)c1OC (centres undefined)	0	4%	?	-9	18µM*	?
CCOC(=O)Cn1c(=NC(=O)CC)sc2c(C)cc(C)cc21	12	.	-6%	2	1%	45
O=C(Nc1ccc(Cl)c(Cl)c1)C1=Cc2ccccc2OC1	-1	-16%	23µM*	80	?	?
CC(C)(C)N1C(=O)c2ccc(C(=O)O)cc2C1=O	0	-2%	-4%	-19	-2%	27
Cc1cc(C(=O)COC(=O)C2=NNC(=O)CC2)c(C)n1-c1cccc(C(F)(F)F)c1	41*	0%	-8%	20	-28%	5
COc1ccc(CCNC(=O)c2ccc(Cl)c(S(=O)(=O)N3CCCC3)c2)cc1	4	-1%	23µM*	10	18µM*	-1
Cc1ccc(Cc2c(-c3ccc(C#N)cc3)nc3c(C)cc(Br)cn23)cc1	-3	16%	?	-10	?	7
CC(C)CC(=O)Nc1ccc(C(=O)CN2C(=O)NC3(CCOc4ccccc43)C2=O)cc1 (centres undefined)	-10	-5%	-95%	0	18µM*	12
CC(C)C[C@@H]1NC(=O)N(CCCn2ccnc2)C1=O	1	0%	10%	1	14%	18
CCOc1ccc(S(=O)(=O)N2CCOCC2)cc1NC(=O)c1ccccc1F	79*	-3%	-21%	-9	7%	-19
CO[C@H]1CN(C)C(=O)c2ccc(NC(=O)C3CCC3)cc2OC[C@H](C)N(CC2CCCCC2)C[C@@H]1C	6	1%	21µM*	-14	?	15
N#Cc1cccc(NC(=O)c2cc(C3CCCCN3C(=O)C3CC3)on2)c1 (centres undefined)	-13	0%	?	0	26µM*	0
CC(C)N(C(=O)CSc1nnnn1-c1ccc2c(c1)OCO2)C(C)C	0	.	?	3	-27%	37
COc1ccc(S(=O)(=O)N2CCCC(C(=O)NCc3ccco3)C2)cc1OC (centres undefined)	-3	.	-27%	-28	-19%	8
OC(C[n+]1cccc(Br)c1)c1ccccc1 (centres undefined)	.	-12%	-17%	.	-12%	.
CC(C)Cc1ccc(CN2C(C(C)C)C(=O)N(Cc3cn(CCC4OCCO4)nn3)CCS2(=O)=O)cc1 (centres undefined)	3	1%	18µM*	11	?	-56*
COc1cccc(-n2c(SCc3ccccc3C)nc3c([nH]c4ccccc43)c2=O)c1	1	-17%	?	.	?	.
COc1ccc(CCNC(=O)c2ccc(-c3cccc([N+](=O)[O-])c3)o2)cc1OC	-1	.	21µM*	11	?	-29
C[C@H]1CN([C@@H](C)CO)C(=O)CCCn2nncc2CO[C@H]1CN(C)S(=O)(=O)c1ccc(F)cc1	2	-1%	-3%	18	-3%	29
COc1ccc(Cn2cc(C(=O)O)c(=O)c3ccccc32)cc1	6	.	23µM*	-6	?	17
SMILES	D3 ag	ClpP mod	DT40 TDP1 no CPT	D3 antag	DT40 TDP1 CPT	IL1B secr inh
CN(NS(=O)(=O)c1ccc(Br)cc1)c1nc(C(F)(F)F)nc2ccccc12	6	.	?	10	23µM*	-55*
Cc1ccc(NC(=O)C2CCCN(S(=O)(=O)c3cccc4cccnc34)C2)c(Br)c1 (centres undefined)	13	-1%	?	.	?	.
COC(=O)c1ccccc1NC(=O)Cc1nc(-c2ccc(OC)cc2)no1	-3	28µM*	-20%	.	-2%	.
COCCCNC(=O)CCc1c(C)nc2c(c(C)nn2-c2ccc(C)cc2)c1C	4	3%	-28%	14	?	27
Cc1ccc(NC(=O)c2sc3nc(C)nc(N4CCN(c5ccccn5)CC4)c3c2C)c(C)c1	17	.	?	21	-26%	-60*
O=C1CSC(=Nc2ccccc2[N+](=O)[O-])N1	-5	.	?	-22	3%	15
COc1ccc(CCNCC(O)COc2ccc(Cl)cc2)cc1OC (centres undefined)	-10	-2%	-17%	0	?	?
Cc1ccc2c(c1)C(c1ccc(F)cc1)N(C(=O)c1ccc(OC(C)C)cc1)CC(=O)N2 (centres undefined)	-28	-1%	?	.	?	.
CC1=C(/C=C/C(C)=C/C=C/C(C)=C/C(=O)O)C(C)(C)CCC1	4	-1%	?	6	?	51
Cc1ccc(OCc2cc(C(=O)N3CCCC3)no2)cn1	14	-2%	?	-3	-30%	-3
O=C(NCc1cccc(Br)c1)C1CC(c2ccccc2[N+](=O)[O-])=NO1 (centres undefined)	-18	-4%	?	9	?	29
COc1ccc(OC)c(S(=O)(=O)N2CCC(C(=O)Nc3ccc(C)c(C)c3)CC2)c1	1	-1%	21µM*	37	16µM*	-18
CC1(C)C(=O)Nc2ccccc2N1C(=O)COC(=O)CSc1ccc(Cl)cc1	1	-2%	-28%	-10	-11%	3
CC(C)N(C)CCOC(=O)c1ccccc1Br	-34	1%	?	-8	16µM*	-4
Cc1cc2oc(=O)cc(CN(C)Cc3ccccc3F)c2cc1Cl	5	.	?	1	?	18
Cc1cc(C)c2[nH]c(=O)c(CN(Cc3cccs3)C(=S)NCc3ccco3)cc2c1	-2	-19%	10µM*	11	13µM*	-17
COc1ccc(OC)c(-c2cc(-c3cccnc3)nc(N)c2C#N)c1	-9	.	0.92µM*	-1	0.92µM*	16
Cc1cccc(C(=O)Nc2c(C(=O)N3CCN(c4ccc(F)cc4)CC3)oc3ccccc23)c1	-2	?	?	.	?	.
COc1ccc(NC(=O)c2cn(-c3ccccc3)nc2-c2cc3ccccc3o2)cc1	8	?	21µM*	13	16µM*	-2
